{"source": "ChEMBL document CHEMBL3988442", "about": "“University of Dundee, Small-Polar-MMV Screening Library” (2021)", "tested_on": "Leishmania donovani", "assay": "Leishmania intramacrophage assay", "type": "functional, organism-based", "parameters": "scale not given: in the data most compounds retested in dose-response had high values", "note": "In all, about 69,000 compounds went through this assay and about 1,000 (1.4%) showed an effect of 50% or more. Only a selection was taken, and strong results are over-represented in it overall.", "data": [{"smiles": "O=C(C1CCC1)N1C[C@@H]2CC[C@H](C1)N(S(=O)(=O)c1ccccc1)C2", "values": [{"measurement": "Percent Effect", "setting": "30.3 µM, […]", "result": -6.923, "unit": "%"}]}, {"smiles": "O=C1CCC(=O)c2oc3ccc(Br)cc3c2N1", "values": [{"measurement": "Percent Effect", "setting": "30.3 µM, […]", "result": -16.45, "unit": "%"}]}, {"smiles": "Cc1nc(Nc2cnccn2)cc(C2CCCN2)n1.Cl", "note": "(stereo not drawn)", "values": [{"measurement": "Percent Effect", "setting": "30.3 µM, […]", "result": -4.51, "unit": "%"}]}, {"smiles": "Cc1cc(Nc2cnccn2)cc(C2CCCN2)n1", "note": "(stereo not drawn)", "values": [{"measurement": "Percent Effect", "setting": "30.3 µM, […]", "result": 50.63, "unit": "%"}]}, {"smiles": "Cc1cc(Nc2cnccn2)cc(C2CCCNC2)n1", "note": "(stereo not drawn)", "values": [{"measurement": "Percent Effect", "setting": "30.3 µM, […]", "result": -25.49, "unit": "%"}]}, {"smiles": "CSC1(CNC(=O)CCc2ccc(Cl)s2)CCOCC1", "values": [{"measurement": "Percent Effect", "setting": "30.3 µM, […]", "result": -1.683, "unit": "%"}]}, {"smiles": "COCCN1CCC(CNC(=O)c2ccnc(-n3ccnc3)c2)CC1", "values": [{"measurement": "Percent Effect", "setting": "30.3 µM, […]", "result": -33.66, "unit": "%"}]}, {"smiles": "CCOCC1CN(Cc2ccoc2)Cc2cn(CC3CC3)nc21", "note": "(stereo not drawn)", "values": [{"measurement": "Percent Effect", "setting": "30.3 µM, […]", "result": 26.22, "unit": "%"}]}, {"smiles": "CCS(=O)(=O)N1CCCC(c2nccn2Cc2ccccn2)C1", "note": "(stereo not drawn)", "values": [{"measurement": "Percent Effect", "setting": "30.3 µM, […]", "result": 2.474, "unit": "%"}]}, {"smiles": "CCS(=O)(=O)N1CCN(C(=O)NC(C)C)CC2(CC(=O)N(C)C2)C1", "note": "(stereo not drawn)", "values": [{"measurement": "Percent Effect", "setting": "30.3 µM, […]", "result": 15.87, "unit": "%"}]}, {"smiles": "CCCn1nnc(NCc2ccc(-c3ccc(Br)cc3)o2)n1", "values": [{"measurement": "Percent Effect", "setting": "30.3 µM, […]", "result": -28.31, "unit": "%"}]}, {"smiles": "CCC(CO)NCc1ccc(-c2ccc(F)c(Cl)c2)o1.Cl", "note": "(stereo not drawn)", "values": [{"measurement": "Percent Effect", "setting": "30.3 µM, […]", "result": 76.93, "unit": "%"}]}, {"smiles": "CCC(CO)NCc1ccc(-c2ccc(Cl)cc2)o1.Cl", "note": "(stereo not drawn)", "values": [{"measurement": "Percent Effect", "setting": "30.3 µM, […]", "result": 78.06, "unit": "%"}]}, {"smiles": "CCn1nnc(NCc2ccc(-c3ccc(Br)cc3)o2)n1", "values": [{"measurement": "Percent Effect", "setting": "30.3 µM, […]", "result": 4.739, "unit": "%"}]}, {"smiles": "CCC(CO)NCc1ccc(-c2ccc(F)cc2)o1.Cl", "note": "(stereo not drawn)", "values": [{"measurement": "Percent Effect", "setting": "30.3 µM, […]", "result": 4.62, "unit": "%"}]}, {"smiles": "CCC(CO)NCc1ccc(-c2ccccc2)o1.Cl", "note": "(stereo not drawn)", "values": [{"measurement": "Percent Effect", "setting": "30.3 µM, […]", "result": 7.098, "unit": "%"}]}, {"smiles": "CCC(CO)NCc1ccc(-c2ccc(Br)cc2)o1.Cl", "note": "(stereo not drawn)", "values": [{"measurement": "Percent Effect", "setting": "30.3 µM, […]", "result": 86.07, "unit": "%"}]}, {"smiles": "CC(NCc1ccc(-c2ccc(Cl)cc2)o1)c1nnc2n1CCC2", "note": "(stereo not drawn)", "values": [{"measurement": "Percent Effect", "setting": "30.3 µM, […]", "result": -2.109, "unit": "%"}]}, {"smiles": "CCC(CO)NCc1ccc(-c2ccccc2F)o1", "note": "(stereo not drawn)", "values": [{"measurement": "Percent Effect", "setting": "30.3 µM, […]", "result": 4.793, "unit": "%"}]}, {"smiles": "COCCN1CCN(CC(=O)NC2(C#N)CCCC2)CC1", "values": [{"measurement": "Percent Effect", "setting": "30.3 µM, […]", "result": 21.7, "unit": "%"}]}, {"smiles": "Cn1cc(-c2cnc(N3CCOCC3)nc2)cc1C(=O)NCCC#N.O=C(O)C(F)(F)F", "values": [{"measurement": "Percent Effect", "setting": "30.3 µM, […]", "result": 12.83, "unit": "%"}]}, {"smiles": "CN(CC(=O)NC(C)(C)C)Cc1cccc2c1OCCO2", "values": [{"measurement": "Percent Effect", "setting": "30.3 µM, […]", "result": 16.54, "unit": "%"}]}, {"smiles": "CC1CCN(c2ccc(NC(=O)CCn3cccn3)cc2)CC1", "values": [{"measurement": "Percent Effect", "setting": "30.3 µM, […]", "result": 16.17, "unit": "%"}]}, {"smiles": "Cc1cc(C(=O)N2C[C@@H]3[C@@H](C2)OCC(=O)N3CC2CC2)no1", "values": [{"measurement": "Percent Effect", "setting": "30 µM, 30.03 µM", "result": 18.33, "unit": "%"}]}, {"smiles": "Cc1nn(C)cc1-c1cncn1CCN(C)C1CCCC1.Cl", "values": [{"measurement": "Percent Effect", "setting": "30.3 µM, […]", "result": 52.65, "unit": "%"}]}, {"smiles": "CCn1nc(C)c(-c2cncn2CCN(C)C2CCCC2)c1C.Cl", "values": [{"measurement": "Percent Effect", "setting": "30.3 µM, […]", "result": 32.48, "unit": "%"}]}, {"smiles": "CCCn1nc(C)c(-c2cncn2CCN(C)C2CCCC2)c1C.Cl", "values": [{"measurement": "Percent Effect", "setting": "30.3 µM, […]", "result": 42.92, "unit": "%"}]}, {"smiles": "CC(C)C1CN(c2nccc(N)n2)CCC(=O)N1Cc1ccc(F)cc1", "note": "(stereo not drawn)", "values": [{"measurement": "Percent Effect", "setting": "30.3 µM, […]", "result": -20.97, "unit": "%"}]}, {"smiles": "COc1cccc2c1OCC(CNC(=O)Cn1ccnc1C)C2", "note": "(stereo not drawn)", "values": [{"measurement": "Percent Effect", "setting": "30.3 µM, […]", "result": 4.9, "unit": "%"}]}, {"smiles": "OC(CNCCn1cccn1)COc1ccc2ccccc2c1", "note": "(stereo not drawn)", "values": [{"measurement": "Percent Effect", "setting": "30.3 µM, […]", "result": 56.8, "unit": "%"}]}, {"smiles": "OC(CNCCn1cccn1)COc1ccc(Br)cc1", "note": "(stereo not drawn)", "values": [{"measurement": "Percent Effect", "setting": "30.3 µM, […]", "result": 25.57, "unit": "%"}]}, {"smiles": "OC(CNCCn1cccn1)COc1ccc(F)cc1", "note": "(stereo not drawn)", "values": [{"measurement": "Percent Effect", "setting": "30.3 µM, […]", "result": 20.47, "unit": "%"}]}, {"smiles": "Cc1nnc2n1CCN(C(=O)C(OC1CCCC1)c1ccccc1)C2", "note": "(stereo not drawn)", "values": [{"measurement": "Percent Effect", "setting": "30.3 µM, […]", "result": 5.78, "unit": "%"}]}, {"smiles": "O=C(Nc1ccc(S(=O)(=O)Nc2c(F)cccc2F)cc1)N1CCCC1", "values": [{"measurement": "Percent Effect", "setting": "30.3 µM, […]", "result": 12.59, "unit": "%"}]}, {"smiles": "CC(=O)NCC(=O)N1CCOC2(CCCN(c3cccnc3)C2)C1.O=C(O)C(F)(F)F", "note": "(stereo not drawn)", "values": [{"measurement": "Percent Effect", "setting": "30 µM, 30.03 µM", "result": 4.273, "unit": "%"}]}, {"smiles": "Cc1nc2ccc(-n3ncnc3[C@@H]3CCCN3S(C)(=O)=O)cc2s1", "values": [{"measurement": "Percent Effect", "setting": "30.3 µM, […]", "result": 99.47, "unit": "%"}]}, {"smiles": "CC(=O)N1CCCCC1c1ncnn1-c1ccc2nc(C)sc2c1", "note": "(stereo not drawn)", "values": [{"measurement": "Percent Effect", "setting": "30.3 µM, […]", "result": 29.12, "unit": "%"}]}, {"smiles": "CS(=O)(=O)N1CCC[C@H]1c1ncnn1-c1ccc2c(c1)OCO2", "values": [{"measurement": "Percent Effect", "setting": "30.3 µM, […]", "result": -61.62, "unit": "%"}]}, {"smiles": "COc1ccc(OCCc2nnc(NC(C)=O)s2)cc1", "values": [{"measurement": "Percent Effect", "setting": "30.3 µM, […]", "result": -16.84, "unit": "%"}]}, {"smiles": "O=C(NC1CCS(=O)(=O)C1)c1ccc(SCc2cscn2)cc1", "note": "(stereo not drawn)", "values": [{"measurement": "Percent Effect", "setting": "30.3 µM, […]", "result": 10.79, "unit": "%"}]}, {"smiles": "CCNC(=O)[C@@H]1CCCN1C1(C(=O)NC)CCCCC1.Cl", "values": [{"measurement": "Percent Effect", "setting": "30.3 µM, […]", "result": -2.22, "unit": "%"}]}, {"smiles": "O=C(c1ccc[nH]1)N1CCCC(c2cc(C(F)(F)F)[nH]n2)C1", "note": "(stereo not drawn)", "values": [{"measurement": "Percent Effect", "setting": "30 µM, 30.03 µM", "result": 44.22, "unit": "%"}]}, {"smiles": "O=C(c1cc(Cl)c[nH]1)N1CCCC(c2cc(C(F)(F)F)[nH]n2)C1", "note": "(stereo not drawn)", "values": [{"measurement": "Percent Effect", "setting": "30 µM", "result": 52.35, "unit": "%"}]}, {"smiles": "O=C(c1cc[nH]n1)N1CCCC(c2cc(C(F)(F)F)[nH]n2)C1", "note": "(stereo not drawn)", "values": [{"measurement": "Percent Effect", "setting": "30 µM", "result": -11.08, "unit": "%"}]}, {"smiles": "N#Cc1c(CN2CCCCC2Cn2cncn2)cn2ccccc12", "note": "(stereo not drawn)", "values": [{"measurement": "Percent Effect", "setting": "30.3 µM, […]", "result": -0.3662, "unit": "%"}]}, {"smiles": "Cc1cc(C)n(CC2CCCCN2CC(=O)N(C)Cc2ccco2)n1", "note": "(stereo not drawn)", "values": [{"measurement": "Percent Effect", "setting": "30.3 µM, […]", "result": -27.36, "unit": "%"}]}, {"smiles": "CCSc1ccc(C(=O)N2CCCC2C(=O)N2CCOCC2)cn1", "note": "(stereo not drawn)", "values": [{"measurement": "Percent Effect", "setting": "30.3 µM, […]", "result": -29.5, "unit": "%"}]}, {"smiles": "Cc1n[nH]c(SCCNC2CCN(c3nc4ccccc4s3)CC2)n1", "values": [{"measurement": "Percent Effect", "setting": "30.3 µM, […]", "result": 6.253, "unit": "%"}]}, {"smiles": "Cc1cc(N2CCC(N(C)C(=O)Nc3ccccc3)CC2)nc(C)n1", "values": [{"measurement": "Percent Effect", "setting": "30 µM, 30.03 µM", "result": 11.78, "unit": "%"}]}, {"smiles": "O=C(O)c1cnc(OCC2CC2)c(Br)c1", "values": [{"measurement": "Percent Effect", "setting": "30.3 µM, […]", "result": 4.629, "unit": "%"}]}, {"smiles": "Cn1cc(C2CC(=O)NC23CCN(C(=O)c2cccnc2)CC3)cn1.O=C(O)C(F)(F)F", "note": "(stereo not drawn)", "values": [{"measurement": "Percent Effect", "setting": "30.3 µM, […]", "result": 56.16, "unit": "%"}]}, {"smiles": "Cc1cc(C)n(CC(C)Nc2ncnc3c2CCNC3)n1", "note": "(stereo not drawn)", "values": [{"measurement": "Percent Effect", "setting": "30.3 µM, […]", "result": -4.806, "unit": "%"}]}, {"smiles": "CCN(CCO)C(=O)c1cc(Cn2c(C)nc3ccccc32)[nH]n1", "values": [{"measurement": "Percent Effect", "setting": "30.3 µM, […]", "result": 22.11, "unit": "%"}]}]}
